Source: the supplement of paper PMC11732987, “Enantioselective OTUD7B fragment discovery through chemoproteomics screening and high-throughput optimisation” (Communications Chemistry, 2025)
Unmarked numbers belong to inactive results.

How the values were obtained:
Experiment in all cases: log2 ratio of Biotin-Ahx-Ub-VS probe labelling (fragment/DMSO); higher = less target engagement (more negative = stronger competition), active = hit call of the paper (q ≤ 0.05, log2 ratio ≤ -1)
Details in all cases: compound concentration: 200 uM; treatment time: 3 h
[1] = target: T1, ALG13 (UniProt Q9NP73)
T1 sequence (whole entry): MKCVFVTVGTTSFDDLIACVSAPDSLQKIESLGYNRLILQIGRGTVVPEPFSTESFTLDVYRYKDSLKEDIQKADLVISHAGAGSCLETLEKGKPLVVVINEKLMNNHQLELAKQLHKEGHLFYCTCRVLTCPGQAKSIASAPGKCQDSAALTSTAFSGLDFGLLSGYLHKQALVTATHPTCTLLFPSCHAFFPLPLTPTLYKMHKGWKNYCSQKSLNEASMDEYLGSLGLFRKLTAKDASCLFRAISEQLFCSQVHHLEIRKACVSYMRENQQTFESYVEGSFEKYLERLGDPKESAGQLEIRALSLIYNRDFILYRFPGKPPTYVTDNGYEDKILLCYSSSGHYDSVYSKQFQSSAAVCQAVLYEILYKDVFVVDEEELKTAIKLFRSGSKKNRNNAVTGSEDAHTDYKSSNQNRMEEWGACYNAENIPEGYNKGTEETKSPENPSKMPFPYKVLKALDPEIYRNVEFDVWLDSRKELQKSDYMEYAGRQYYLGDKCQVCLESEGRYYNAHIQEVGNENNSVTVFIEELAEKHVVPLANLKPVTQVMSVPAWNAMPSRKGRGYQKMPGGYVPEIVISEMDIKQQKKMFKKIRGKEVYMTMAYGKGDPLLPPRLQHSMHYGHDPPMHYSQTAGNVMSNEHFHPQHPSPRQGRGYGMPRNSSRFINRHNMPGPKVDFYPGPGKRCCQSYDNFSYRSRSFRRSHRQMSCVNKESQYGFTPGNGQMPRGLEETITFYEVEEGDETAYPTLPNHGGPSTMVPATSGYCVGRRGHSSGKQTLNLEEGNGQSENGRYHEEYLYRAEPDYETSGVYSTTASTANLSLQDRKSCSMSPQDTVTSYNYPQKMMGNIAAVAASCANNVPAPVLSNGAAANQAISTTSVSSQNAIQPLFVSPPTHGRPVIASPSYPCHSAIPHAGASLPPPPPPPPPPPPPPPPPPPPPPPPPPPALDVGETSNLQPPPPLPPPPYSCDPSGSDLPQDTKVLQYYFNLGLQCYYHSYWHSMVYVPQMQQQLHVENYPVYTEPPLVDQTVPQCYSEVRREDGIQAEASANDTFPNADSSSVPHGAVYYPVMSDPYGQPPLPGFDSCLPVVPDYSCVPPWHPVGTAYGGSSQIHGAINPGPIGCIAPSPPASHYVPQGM
How it was run: (§1)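 In triplicate, 495 µg of HEK293T lysate per sample was incubated with fragment at 200 µM or vehicle for 3 h. Biotin-Ahx-Ub-VS was then added to 0.5 µM final for 1 h, and labelled DUBs were captured with NeutrAvidin, digested with LysC and trypsin, and measured by diaPASEF LC-MS/MS. Data are average log2 fragment/vehicle ratios by unpaired t-test from global-median-normalised Spectronaut label-free quantities, restricted to proteins with ≥2 unique peptides.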

[2] = target: ATXN3 (UniProt P54252)
How it was run: as §1

[3] = target: T2, BAP1 (UniProt Q92560)
T2 sequence (whole entry): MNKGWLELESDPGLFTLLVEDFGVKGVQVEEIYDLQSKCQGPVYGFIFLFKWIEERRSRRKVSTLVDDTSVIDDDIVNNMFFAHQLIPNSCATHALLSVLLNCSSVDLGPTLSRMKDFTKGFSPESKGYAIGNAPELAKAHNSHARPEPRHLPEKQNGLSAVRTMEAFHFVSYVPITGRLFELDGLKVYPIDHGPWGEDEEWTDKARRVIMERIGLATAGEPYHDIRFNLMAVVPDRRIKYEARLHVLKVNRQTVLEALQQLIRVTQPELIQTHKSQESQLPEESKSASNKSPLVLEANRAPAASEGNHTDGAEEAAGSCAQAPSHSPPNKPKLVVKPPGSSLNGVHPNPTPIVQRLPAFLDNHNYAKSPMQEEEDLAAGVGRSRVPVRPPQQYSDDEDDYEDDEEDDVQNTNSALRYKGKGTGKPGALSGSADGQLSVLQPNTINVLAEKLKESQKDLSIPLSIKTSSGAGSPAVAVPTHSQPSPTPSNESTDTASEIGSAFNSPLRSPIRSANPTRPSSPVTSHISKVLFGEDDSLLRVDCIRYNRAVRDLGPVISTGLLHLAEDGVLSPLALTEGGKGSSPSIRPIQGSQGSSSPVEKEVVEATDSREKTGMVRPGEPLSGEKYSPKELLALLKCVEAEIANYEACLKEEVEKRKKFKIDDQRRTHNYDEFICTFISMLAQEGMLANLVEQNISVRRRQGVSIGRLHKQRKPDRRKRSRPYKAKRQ
How it was run: as §1

[4] = target: EIF3F (UniProt O00303)
How it was run: as §1

[5] = target: EIF3H (UniProt O15372)
How it was run: as §1

[6] = target: T3, FAM105A (UniProt Q9NUU6)
T3 sequence (whole entry): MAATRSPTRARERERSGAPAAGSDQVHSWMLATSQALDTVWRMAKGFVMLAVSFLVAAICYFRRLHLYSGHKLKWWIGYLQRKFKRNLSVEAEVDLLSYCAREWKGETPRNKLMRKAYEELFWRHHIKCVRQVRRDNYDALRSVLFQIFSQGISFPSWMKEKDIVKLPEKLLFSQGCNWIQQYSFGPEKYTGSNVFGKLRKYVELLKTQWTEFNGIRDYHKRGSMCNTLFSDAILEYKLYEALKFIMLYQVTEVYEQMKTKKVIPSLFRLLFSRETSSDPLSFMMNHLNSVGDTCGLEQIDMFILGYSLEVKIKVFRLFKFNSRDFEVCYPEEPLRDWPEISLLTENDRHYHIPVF
How it was run: as §1

[7] = target: OTUB1 (UniProt Q96FW1)
How it was run: as §1

[8] = target: T4, OTUD4 (UniProt Q01804)
T4 sequence (whole entry): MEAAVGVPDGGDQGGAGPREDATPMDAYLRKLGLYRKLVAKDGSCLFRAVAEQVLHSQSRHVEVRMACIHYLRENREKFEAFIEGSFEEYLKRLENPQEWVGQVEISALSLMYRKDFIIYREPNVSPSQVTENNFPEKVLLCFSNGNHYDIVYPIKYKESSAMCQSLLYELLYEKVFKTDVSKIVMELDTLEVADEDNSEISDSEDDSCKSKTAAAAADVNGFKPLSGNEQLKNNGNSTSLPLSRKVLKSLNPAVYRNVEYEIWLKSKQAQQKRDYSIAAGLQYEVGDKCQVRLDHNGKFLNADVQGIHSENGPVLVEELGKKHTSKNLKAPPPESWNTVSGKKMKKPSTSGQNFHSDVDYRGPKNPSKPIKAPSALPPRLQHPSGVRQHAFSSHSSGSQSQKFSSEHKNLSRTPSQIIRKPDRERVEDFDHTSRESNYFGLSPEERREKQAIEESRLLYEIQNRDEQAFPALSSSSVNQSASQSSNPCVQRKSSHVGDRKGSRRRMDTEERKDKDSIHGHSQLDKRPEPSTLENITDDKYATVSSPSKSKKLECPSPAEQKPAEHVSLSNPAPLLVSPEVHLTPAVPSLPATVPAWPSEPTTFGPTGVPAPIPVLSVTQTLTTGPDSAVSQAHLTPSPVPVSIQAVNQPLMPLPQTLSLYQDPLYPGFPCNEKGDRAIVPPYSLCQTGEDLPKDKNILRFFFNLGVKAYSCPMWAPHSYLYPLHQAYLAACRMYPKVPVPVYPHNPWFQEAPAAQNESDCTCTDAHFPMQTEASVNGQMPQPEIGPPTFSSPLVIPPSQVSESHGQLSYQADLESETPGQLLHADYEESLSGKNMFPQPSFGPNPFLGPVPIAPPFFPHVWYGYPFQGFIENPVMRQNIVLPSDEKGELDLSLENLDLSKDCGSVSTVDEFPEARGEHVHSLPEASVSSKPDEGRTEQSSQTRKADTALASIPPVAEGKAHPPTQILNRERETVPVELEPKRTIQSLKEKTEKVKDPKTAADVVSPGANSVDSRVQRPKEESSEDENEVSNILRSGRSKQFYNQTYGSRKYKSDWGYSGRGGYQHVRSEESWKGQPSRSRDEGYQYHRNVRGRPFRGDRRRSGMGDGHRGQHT
How it was run: as §1

[9] = target: T5, OTUD5 (UniProt Q96G74)
T5 sequence (whole entry): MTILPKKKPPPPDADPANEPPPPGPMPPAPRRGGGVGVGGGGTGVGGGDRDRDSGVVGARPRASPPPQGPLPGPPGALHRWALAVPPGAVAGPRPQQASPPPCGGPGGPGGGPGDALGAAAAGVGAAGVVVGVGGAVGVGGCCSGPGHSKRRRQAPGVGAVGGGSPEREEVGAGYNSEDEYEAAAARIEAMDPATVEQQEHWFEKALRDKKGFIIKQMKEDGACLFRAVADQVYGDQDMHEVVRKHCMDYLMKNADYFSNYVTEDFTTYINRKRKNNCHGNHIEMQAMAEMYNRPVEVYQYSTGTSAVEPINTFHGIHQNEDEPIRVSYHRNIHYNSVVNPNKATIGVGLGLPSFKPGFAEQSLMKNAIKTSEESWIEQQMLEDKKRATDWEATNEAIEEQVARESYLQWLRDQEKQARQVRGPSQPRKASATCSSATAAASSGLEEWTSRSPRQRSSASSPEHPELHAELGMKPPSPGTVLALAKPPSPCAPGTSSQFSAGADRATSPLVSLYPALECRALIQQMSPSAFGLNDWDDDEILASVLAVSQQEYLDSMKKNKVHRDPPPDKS
How it was run: as §1

Sequence of EIF3H (O15372 whole entry): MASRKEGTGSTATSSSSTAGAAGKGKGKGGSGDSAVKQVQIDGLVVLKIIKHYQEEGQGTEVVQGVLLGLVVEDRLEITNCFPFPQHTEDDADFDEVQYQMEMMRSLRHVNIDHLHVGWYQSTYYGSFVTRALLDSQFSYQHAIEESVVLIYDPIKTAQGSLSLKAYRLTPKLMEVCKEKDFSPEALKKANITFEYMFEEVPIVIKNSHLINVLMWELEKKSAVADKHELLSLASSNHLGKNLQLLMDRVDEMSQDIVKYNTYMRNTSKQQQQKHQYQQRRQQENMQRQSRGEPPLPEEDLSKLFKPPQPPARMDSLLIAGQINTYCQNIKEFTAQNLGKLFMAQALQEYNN
Sequence of EIF3F (O00303 whole entry): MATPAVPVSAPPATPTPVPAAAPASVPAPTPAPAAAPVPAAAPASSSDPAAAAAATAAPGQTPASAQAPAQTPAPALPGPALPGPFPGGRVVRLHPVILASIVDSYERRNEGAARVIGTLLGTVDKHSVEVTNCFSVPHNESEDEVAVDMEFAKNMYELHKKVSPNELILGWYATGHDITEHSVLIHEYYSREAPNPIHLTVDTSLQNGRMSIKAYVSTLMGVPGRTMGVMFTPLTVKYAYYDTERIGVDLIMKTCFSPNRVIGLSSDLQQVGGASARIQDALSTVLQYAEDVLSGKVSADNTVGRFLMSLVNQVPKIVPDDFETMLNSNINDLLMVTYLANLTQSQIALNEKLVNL
Sequence of OTUB1 (Q96FW1 whole entry): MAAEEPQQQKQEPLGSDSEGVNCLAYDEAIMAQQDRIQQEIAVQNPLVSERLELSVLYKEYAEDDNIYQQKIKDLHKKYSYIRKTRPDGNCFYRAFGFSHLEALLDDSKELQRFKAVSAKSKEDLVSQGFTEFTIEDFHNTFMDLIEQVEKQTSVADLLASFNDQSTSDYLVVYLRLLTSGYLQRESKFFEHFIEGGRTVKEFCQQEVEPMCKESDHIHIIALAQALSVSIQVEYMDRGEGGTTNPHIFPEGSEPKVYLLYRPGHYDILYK
Sequence of ATXN3 (P54252 whole entry): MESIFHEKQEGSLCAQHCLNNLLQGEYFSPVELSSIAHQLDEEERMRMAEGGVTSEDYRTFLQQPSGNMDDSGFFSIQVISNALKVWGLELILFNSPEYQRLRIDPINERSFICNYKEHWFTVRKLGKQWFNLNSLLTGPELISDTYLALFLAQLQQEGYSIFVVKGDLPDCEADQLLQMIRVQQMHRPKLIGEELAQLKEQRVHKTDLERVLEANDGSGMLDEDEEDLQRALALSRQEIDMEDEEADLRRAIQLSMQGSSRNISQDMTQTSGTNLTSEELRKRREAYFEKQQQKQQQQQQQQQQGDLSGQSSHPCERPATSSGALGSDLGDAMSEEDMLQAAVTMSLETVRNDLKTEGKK

Compound: CC(NC(=O)CCl)c1cc2n(n1)CCCC2.Cl (centres undefined)
- log2 ratio of Biotin-Ahx-Ub-VS probe labelling [1]: 0.164
- log2 ratio of Biotin-Ahx-Ub-VS probe labelling [2]: 0.242
- log2 ratio of Biotin-Ahx-Ub-VS probe labelling [3]: -1.36 (active)
- log2 ratio of Biotin-Ahx-Ub-VS probe labelling [4]: -0.359
- log2 ratio of Biotin-Ahx-Ub-VS probe labelling [5]: 0.193
- log2 ratio of Biotin-Ahx-Ub-VS probe labelling [6]: -0.0943
- log2 ratio of Biotin-Ahx-Ub-VS probe labelling [7]: 0.0152
- log2 ratio of Biotin-Ahx-Ub-VS probe labelling [8]: 0.133
- log2 ratio of Biotin-Ahx-Ub-VS probe labelling [9]: -0.0818
